Test results from the supplement of paper PMC10981050.
Where “and” joins values, the source holds several entries; their conditions need not be identical. Equal values may be shown once. Where a name gives a salt, the structure may show the parent alone.

Columns and labels:
Assay in all cases: cell viability relative to vehicle control; higher = less cytotoxic
Details in all cases: 10 µM
K562 = tested on: K562
How it was run: (§1)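 Four leukaemia lines, as CRISPR-edited mutant clones and isogenic wild-type clones, were tested against Selleck bioactive, kinase and epigenetic probe libraries after removal of identity-inconsistent compounds. Cells were exposed to a single 10 µM dose for 48 h, and CellTiter-Glo luminescence was then read. Viability was calculated relative to the on-plate vehicle control.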

MARIMO = tested on: MARIMO
How it was run: as §1

MOLM14 = tested on: MOLM14
How it was run: as §1

OCI-AML2 = tested on: OCI-AML2
How it was run: as §1

Row | Compound | cell viability (K562; SRSF2 genotype: SRSF2 P95H/wt) | cell viability (K562; SRSF2 genotype: SRSF2 wt/wt) [%] | cell viability (MARIMO; SRSF2 genotype: SRSF2 P95H/wt) [%] | cell viability (MARIMO; SRSF2 genotype: SRSF2 wt/wt) [%] | cell viability (MOLM14; SRSF2 genotype: SRSF2 P95H/wt) [%] | cell viability (MOLM14; SRSF2 genotype: SRSF2 wt/wt) [%] | cell viability (OCI-AML2; SRSF2 genotype: P95H/wt) [%] | cell viability (OCI-AML2; SRSF2 genotype: wt/wt) [%]
1 | CCN1CC(CCN2CCOCC2)C(c2ccccc2)(c2ccccc2)C1=O (configuration not stated) [Doxapram HCl] | 104% and 111% | 112 | 112 | 111 | 104 | 109 | 111 | 95.4
2 | NC(N)=Nc1nc(CSCC/C(N)=N/S(N)(=O)=O)cs1 [Famotidine (Pepcid)] | 105% and 106% | 109 | 111 | 106 | 103 | 107 | 107 | 107
3 | C/C=C(\C)C(=O)OC1c2c(ccc3ccc(=O)oc23)OC(C)(C)C1OC(=O)/C(C)=C/C (configuration not stated) [Paeruptorin B] | 92.7% and 97.1% | 89.7 | 86.9 | 96.3 | 89.7 | 92.3 | 93.8 | 103
4 | O=C(Nc1ccc([N+](=O)[O-])cc1O)Nc1ccccc1Br | 16.9% and 34.5% | 33.9 | 7.34 | 8.23 | 13.5 | 3.38 | 8.53 | 10.4
5 | O=C(Nc1cccnc1)c1cc(-c2ccnc(F)c2)ccc1OCc1ccccc1 | 97.4% and 102% | 94.6 | 97.5 | 102 | 104 | 98.7 | 95.8 | 95.6
6 | CC(N)C12CC3CC(CC(C3)C1)C2 (configuration not stated) [Rimantadine (Flumadine)] | 101% and 98.2% | 108 | 98.9 | 104 | 99.8 | 102 | 89.8 | 96.6
7 | CCNC(=O)Nc1ccc(-c2nc3c(c(N4CCOC[C@@H]4C)n2)CCN(C2COC2)C3)cc1 | 40.5% and 42.9% | 39.5 | 61.5 | 53.6 | 37.4 | 28.8 | 36.3 | 33.7
8 | COC(=O)c1cc(OC)c2c(c1-c1c(C(=O)OC)cc(OC)c3c1OCO3)OCO2 [Bifendate] | 109% | 98.7 | 101 | 101 | 99.3 | 101 | 106 | 94.3
9 | CCOC(=O)C1OC1C(=O)NC(CC(C)C)C(=O)NCCC(C)C (configuration not stated) | 103% | 97.2 | 96.3 | 101 | 88.7 | 101 | 98.5 | 104
10 | C[C@@H]1CC(=O)NN=C1c1ccc(NN=C(C#N)C#N)cc1 [Levosimendan] | 92.4% and 105% | 99.4 | 68.9 | 86 | 94.7 | 81.7 | 69.8 | 67.1
11 | CS(=O)(=O)N1CCN(Cc2cc3nc(-c4cccc5[nH]ncc45)nc(N4CCOCC4)c3s2)CC1 [Pictilisib (GDC-0941)] | 88.3% and 97.1% | 94.5 | 64.3 | 57.8 | 55.9 | 64.6 | 48.5 | 55
12 | Cn1cc(CNCC2CCN(c3ncc(C(=O)NO)cn3)CC2)c2ccccc21 | 1.34% and 13.5% | 3 | 7.96 | 11.5 | 0.72 | 0.54 | 1.8 | 2.84
13 | COc1cc2c(cc1OC(C)C)[C@H](c1ccc(Cl)cc1)N(c1ccc(N(C)C[C@H]3CC[C@H](N4CCN(C)C(=O)C4)CC3)cc1)C(=O)C2 | 68.8% and 72.1% | 68.4 | 67.8 | 71.8 | 0.15 | 0.13 | 0.22 | 2.94
14 | CN1CCN(c2ccc(C(=O)Nc3n[nH]c4ccc(Cc5cc(F)cc(F)c5)cc34)c(NC3CCOCC3)c2)CC1 [Entrectinib (RXDX-101)] | 0.53% and 0.51% | 0.41 | 0.56 | 2.11 | 0.29 | 0.28 | 0.22 | 0.35
15 | COc1cc(C(=O)O)ccc1O [Vanillic acid] | 103% and 97.7% | 111 | 98.9 | 105 | 102 | 108 | 104 | 113
16 | N#CCNC(=O)c1ccc(-c2ccnc(Nc3ccc(N4CCOCC4)cc3)n2)cc1 [Momelotinib (CYT387)] | 81.2% and 85.3% | 86.1 | 26.7 | 42.8 | 15 | 5.08 | 11 | 15.7
17 | CNC(=O)c1c(F)cccc1Nc1nc(Nc2cc3c(cc2OC)CCN3C(=O)CN(C)C)nc2[nH]ccc12 | 6.79% and 7.34% | 5.25 | 46.2 | 38.8 | 0.66 | 0.35 | 0.91 | 1.46
18 | Cc1ncc(CCCN(C)C)cc1Nc1ncc2c(n1)-c1ccc(C(F)(F)F)cc1NC(=S)C2 | 46.2% and 57.9% | 54.3 | 49.5 | 44.5 | 18.3 | 8.47 | 16.3 | 21.1
19 | Cc1cc(Nc2cc(Cl)nc(Oc3ccc([N+](=O)[O-])cc3)n2)n[nH]1 [Autophinib] | 30.5% and 32.9% | 31.3 | 33.4 | 53.3 | 29.9 | 14.5 | 50 | 47.9
20 | Nc1nccc(Oc2ccc(NC(=O)c3c[nH]cc(-c4ccc(F)cc4)c3=O)cc2F)c1Cl | 76.3% and 90.6% | 80.8 | 96.2 | 110 | 19.9 | 14.8 | 41.8 | 43.6

Row | Compound | cell viability (K562; SRSF2 genotype: SRSF2 P95H/wt) | cell viability (K562; SRSF2 genotype: SRSF2 wt/wt) [%] | cell viability (MARIMO; SRSF2 genotype: SRSF2 P95H/wt) [%] | cell viability (MARIMO; SRSF2 genotype: SRSF2 wt/wt) [%] | cell viability (MOLM14; SRSF2 genotype: SRSF2 P95H/wt) [%] | cell viability (MOLM14; SRSF2 genotype: SRSF2 wt/wt) [%] | cell viability (OCI-AML2; SRSF2 genotype: P95H/wt) [%] | cell viability (OCI-AML2; SRSF2 genotype: wt/wt) [%]
21 | O=C(NOCCO)c1ccc2cncn2c1Nc1ccc(I)cc1F | 78.1% and 89.5% | 80.8 | 41.2 | 37 | 43.5 | 27 | 39.1 | 40.2
22 | CN[C@@H](C)C(=O)N[C@H](C(=O)N1CCC[C@H]1C(=O)Nc1snnc1-c1ccccc1)C1CCCCC1 | 98.6% and 96.3% | 97.7 | 101 | 105 | 89.6 | 104 | 102 | 123
23 | O=C[C@H](O)[C@@H](O)[C@H](O[C@H]1O[C@H](CO)[C@@H](O[C@H]2O[C@H](CO)[C@@H](O[C@H]3O[C@H](CO)[C@@H](O[C@H]4O[C@H](CO)[C@@H](O)[C@H](O)[C@H]4O)[C@H](O)[C@H]3O)[C@H](O)[C@H]2O)[C@H](O)[C@H]1O)[C@H](O)CO [Maltopentaose] | 101% | 103 | 97.8 | 105 | 104 | 106 | 109 | 110
24 | COc1ccc(C=O)c(O)c1 [4-Methoxysalicylaldehyde] | 97.5% and 89.5% | 97.8 | 93.5 | 102 | 99.4 | 95.9 | 97 | 92
25 | Cc1ccc(S(=O)(=O)C=CC#N)cc1 | 1.6% and 0.48% | 0.6 | 0.37 | 0.39 | 0.28 | 0.27 | 0.28 | 0.35
26 | O=C(COc1cccc2c(=O)[nH]ccc12)c1ccccc1 | 89.7% and 93.9% | 98.9 | 94.6 | 88.4 | 102 | 98.5 | 88 | 84.1
27 | CCCCCCCCCC(=O)OCC(COC(=O)CCCCCCCCC)OC(=O)CCCCCCCCC [Glyceryl tridecanoate] | 105% and 101% | 100 | 106 | 114 | 100 | 104 | 97.2 | 98.6
28 | O=S(=O)(c1ccccc1)N(CC(F)(F)F)c1ccc(C(O)(C(F)(F)F)C(F)(F)F)cc1 | 74.6% and 72.6% | 72.3 | 67.8 | 70.4 | 62.3 | 65.2 | 67.5 | 70.7
29 | S=C=Nc1cccc(NC(=S)NCCCCNC(=S)Nc2cccc(N=C=S)c2)c1 | 98.3% and 104% | 98.8 | 106 | 105 | 102 | 106 | 109 | 106
30 | C[n+]1c2n(c(=O)c3ccccc31)CCc1c-2[nH]c2ccccc12 [Dehydroevodiamine hydrochloride] | 94.4% and 99.8% | 89.2 | 91.7 | 100 | 92.8 | 92.9 | 86.8 | 96.2
31 | C=C(C)[C@@H]1CC[C@]2(C(=O)O)CC[C@]3(C)[C@H](CC[C@@H]4[C@@]5(C)CCC(=O)C(C)(C)[C@@H]5CC[C@]43C)[C@@H]12 [Betulonic acid] | 45.2% and 68% | 61.4 | 34.2 | 20.9 | 43.6 | 32.2 | 29.6 | 17.1
32 | Cc1ccc(=O)n(-c2ccccc2)c1 [Pirfenidone] | 104% and 107% | 103 | 103 | 103 | 97.1 | 98.8 | 109 | 106
33 | C[C@@H](Oc1cc(-c2cnn(C3CCNCC3)c2)cnc1N)c1c(Cl)ccc(F)c1Cl | 1.39% and 1.02% | 1.8 | 23.6 | 16.2 | 0.46 | 0.63 | 0.4 | 1.89
34 | CCCCC1C(=O)N(c2ccccc2)N(c2ccccc2)C1=O [Phenylbutazone (Butazolidin, Butatron)] | 98.1% and 102% | 94.9 | 97.2 | 102 | 98 | 99.9 | 106 | 107
35 | CCOC(=O)c1cnc2ccc(-c3cncc(NS(=O)(=O)c4ccccc4)c3)cn12 | 22.4% and 35.9% | 34.2 | 17.1 | 20 | 3.14 | 4.38 | 2.77 | 9.47
36 | CC1=CCC(C(C)(C)O)CC1 (configuration not stated) | 102% and 104% | 103 | 101 | 105 | 96.1 | 103 | 103 | 103
37 | N[C@@H](C(=O)N[C@@H]1C(=O)N2C(C(=O)O)=C(Cl)CS[C@H]12)c1ccccc1 [Cefaclor] | 109% and 110% | 113 | 104 | 104 | 108 | 106 | 112 | 123
38 | COc1ccnc2[nH]cc(C(=O)C(=O)N3CCN(C(=O)c4ccccc4)C[C@H]3C)c12 | 93.7% and 90.7% | 84.5 | 90 | 99.2 | 95.6 | 90.3 | 82.2 | 86.4
39 | CN(C)C/C=C/C(=O)Nc1cc2c(Nc3ccc(F)c(Cl)c3)ncnc2cc1O[C@H]1CCOC1 [Afatinib (BIBW2992)] | 8.97% and 5.94% | 6.24 | 1.96 | 1.37 | 0.03 | 0.04 | 0.06 | 0.13
